# Results as given in PubChem BioAssay AID1321 (The Scripps Research Institute Molecular Screening Center, 2008).
# “And” between values parts separate entries of the source, which are not always exact repeats. Identical values can stand only once. The whole screen tested about 220,000 compounds, of which about 2,600 (1.2%) were called active.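 Rule for the calls: active = activation above the mean of all tested compounds plus 3 SD, set per screening run (cut at about 8.8% in these data); inactive = the rest.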 For the sample, actives were picked, then their nearest neighbours and some compounds at random.
# Biological target: Wee1-like protein kinase (Homo sapiens) (UniProt P30291)
# Assay: compounds stabilizing Wee1-luciferase fusion – cell-based, HeLa, Wee1K328M-luciferase, luminescence, primary screen (AID 1321);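 note: cells exposed to compound for 20 h before luminescence read; 0% = DMSO alone and 100% = MG132 at 30 µM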
# Settings: HeLa Luc-Wee1K328M stability, at 5 µM, active compounds read high, 100% = proteasome inhibitor MG132 effect
row,Structure (SMILES),reporter increase
1,COCC1CCCN(Cc2nc(-c3ccc4c(c3)OCO4)no2)C1 (stereo unspecified),9.73% (active)
2,CCN(CC)C(=O)c1sc2nc(-c3ccccc3)ccc2c1N,15.4% (active)
3,O=C(Nc1ccccc1)N1CCN(Cc2ccccc2)CC1,4.02% (inactive)
4,O=S(=O)(/N=C(/Nc1ccccn1)c1ccccc1)c1ccc(Cl)cc1,-2.13% (inactive)
5,COc1ccc(-n2ncc3c(N4CCc5ccccc54)ncnc32)cc1,8.86% (active)
6,Cc1cc(C)cc(NC(=O)C2CCN(c3nc(C)cc(C)n3)CC2)c1,-2.65% (inactive)
7,COC(=O)c1sc(SC)c(S(=O)(=O)C(C)C)c1N/N=C(\C#N)S(=O)(=O)c1ccccn1,2.36% (inactive)
8,CCC1=NN2C(=N)/C(=C/c3cc(C)n(-c4ccccc4)c3C)C(=O)N=C2S1,4.73% (inactive)
9,COc1cccc(OCCOc2cccc(/C=N/n3cnnc3)c2)c1,10.7% (active)
10,COc1cccc(-n2c(=S)[nH]c3c(oc4ccccc43)c2=O)c1,5.9% (inactive)
11,CCOP(=O)(OCC)C(Nc1ccc([N+](=O)[O-])cc1)c1ccc(Cl)cc1 (stereo unspecified),0.66% (inactive)
12,CCN(CC)C(=O)CSC(Nc1cccc(F)c1)=C(C#N)C#N,-3.44% (inactive)
13,COc1cc(OC)cc(C(=O)NC(=S)N2CCN(c3ccc(C(F)(F)F)cc3[N+](=O)[O-])CC2)c1,12.2% (active)
14,NS(=O)(=O)c1ccc(CNC(=O)c2cnccn2)cc1,3.73% (inactive)
15,O=C(c1c(Cl)cccc1Cl)N1CCN(c2cccc3[nH]ccc23)CC1,0.73% (inactive)
16,c1ccc(CN=C2Nc3ccccc3CS2)nc1,10.7% (active)
17,COc1ccc(-c2noc(CSc3ccc(C)cc3)n2)cc1,13.7% (active)
18,Cc1nc2sc3c(c2c(=O)n1NC(=O)CCl)CCCC3,1.1% (inactive)
19,N#C/C(=C/c1ccc(-c2ccccc2[N+](=O)[O-])o1)C(=O)NCCN1CCCCC1,-2.23% (inactive)
20,Cc1ccc(S(=O)(=O)/N=C(/NC(=S)Nc2c(C)n(C)n(-c3ccccc3)c2=O)c2ccccc2)cc1,-0.69% (inactive)
21,O=C(NCc1ccccc1)c1ccc(CNc2c(N3CCCC3)c(=O)c2=O)cc1,-2.66% (inactive)
22,O=C(O)c1cccc2c1C(=O)N(C1CCCCC1)C2,-0.13% (inactive)
23,COc1c(N2CCN(C(=S)Nc3ccccc3F)C(C)C2)c(F)cc2c(=O)c(C(=O)O)cn(C3CC3)c12 (stereo unspecified),-0.39% (inactive)
24,O=C(CNCc1cccs1)Nc1cc(S(=O)(=O)N2CCCC2)ccc1Cl,8.84% (active)

row,Structure (SMILES),reporter increase
1,CN1CCN(c2cc3c(cc2F)c(=O)c(C(=O)O)cn3CCF)CC1,-0.92% (inactive)
2,Cc1ccc(OCC(=O)N/N=C/c2ccncc2)cc1,-0.52% (inactive)
3,CCN(CC(=O)NC(=O)NCc1ccccc1)Cc1nc2ccccc2c(=O)[nH]1,10.5% (active)
4,COc1ccccc1NC(=O)c1cc(Cl)nc2ccccc12,0.15% (inactive)
5,C/C=C/c1ccc(OCCOc2ccc(C=O)cc2OC)c(OC)c1,0.41% (inactive)
6,CN(CC(=O)Nc1cccc(F)c1)CC(=O)Nc1cccc([N+](=O)[O-])c1,3.36% (inactive)
7,CC(=O)Nc1ccc(/C=C/C(=O)c2ccccc2)cc1,1.71% (inactive)
8,COc1ccc(N(Cc2ccccc2)S(=O)(=O)c2cccc(C(=O)O)c2)cc1,0.36% (inactive)
9,CCn1c2ccccc2c2cc(NC(=O)Nc3ccc([N+](=O)[O-])cc3C)ccc21,-2.8% (inactive)
10,O=C(N/N=C/c1ccc(OCc2ccccc2)cc1)c1ccc(O)cc1,-1.31% (inactive)
11,CCCC1=Nc2cc(C(=O)NCc3ccco3)ccc2Sc2ccccc21,11.6% (active)
12,CC1(C)CC(N2CCN(C(c3ccccc3)c3ccccc3)CC2)=CC(=[N+]2CCCCC2)C1,-0.62% (inactive)
13,O=C(Cc1ccccc1)NCc1ccc(F)cc1,0.79% (inactive)
14,CCOc1ccc2nc(Nc3nc4ccc(NC(C)=O)cc4s3)sc2c1,1.97% (inactive)
15,CN(C)CCCCCN(C)Cc1cc2ccccc2o1,9.64% (active)
16,COc1ccc(-c2ccc(CNCCCN3CCOCC3)o2)cc1Cl,8.92% (active)
17,CCOc1ccc(-n2cnc3c(=O)[nH]c(N)nc32)cc1,-1.45% (inactive)
18,O=C(COC(=O)c1ccccc1SCC(=O)NC1CCCCC1)NC1CCCCC1,11.2% (active)
19,CCN(CC)CCNC(=O)CCCCCn1c(=O)[nH]c2cc(C(=O)OC)ccc2c1=O,-1.39% (inactive)
20,CS/C(=C\C(=O)c1ccco1)Nc1ccccc1Cl,6.17% (inactive)
21,Cc1cccc(-[n+]2c(-c3cccc(Br)c3)[nH]c3nc4ccccc4nc32)c1,1.73% (inactive)
22,COc1ccccc1NC(=O)c1ccc(C)s1,-0.54% (inactive)
23,CN1CCN(c2ccc(S(=O)(=O)N3CCOCC3)cc2NC(=O)CCc2ccccc2)CC1,1.28% (inactive)
24,C/C=C/c1ccc(OCC(O)CN2CCCCCCC2)c(OC)c1 (stereo unspecified),-0.18% (inactive)

row,Structure (SMILES),reporter increase
1,COc1cc2[nH]c(=S)n(Cc3ccc(F)cc3)c(=O)c2cc1OC,12.6% (active)
2,O=C(CCCl)Nc1ccc(S(=O)(=O)NCc2ccco2)cc1,4.12% (inactive)
3,Cc1ccsc1/C=N/Nc1ccc(Cl)nn1,1.78% (inactive)
4,C/C(O)=C\c1nc(=O)c2c(C)cc(C)nc2n1-c1ccccc1,-1.67% (inactive)
5,O=C(COc1ccccc1)N1CCN=C1SCc1cccc(F)c1,-0.6% (inactive)
6,Cc1cc(C)c2nc(NC(=O)c3ccc4c(c3)OCO4)sc2c1,-0.87% (inactive)
7,COC(=O)/C=C(\Oc1ccccc1)C1(O)CCCCC1,-1.22% (inactive)
8,O=C(Nc1ccccc1N1CCOCC1)c1csc2c1CCCC2,-0.73% (inactive)
9,CN1CCc2nc(SC(C(=O)O)c3ccccc3)c(C#N)c(-c3cccs3)c2C1 (stereo unspecified),-1.79% (inactive)
10,CC(C)(C)c1ccc(C(=O)NCc2nnc(SCC(=O)N3CCCc4ccccc43)n2-c2ccccc2)cc1,9.34% (active)
11,CCOc1ccccc1C1C(C(=O)OC)=CN(C)C=C1C(=O)OC,-2.5% (inactive)
12,NC(=S)N/N=C/c1ccc([N+](=O)[O-])cc1,-3.91% (inactive)
13,O=C(NNC(=O)c1cc2c(s1)CCCC2)c1ccccc1,4.34% (inactive)
14,COc1ccc(Nc2cc(Cl)ccc2C(=O)O)cn1,2.84% (inactive)
15,Cn1nc(C(F)(F)F)cc1C(=O)O,-1.44% (inactive)
16,Cc1ccc2c(Cl)c(C(=O)Nc3nn[nH]n3)sc2c1,-0.87% (inactive)
17,O=C(Nc1cccc(C(F)(F)F)c1)c1ccc(N2CCNCC2)c([N+](=O)[O-])c1,1.22% (inactive)
18,Cc1ccccc1CSc1nnc(CCCCCNC(=O)OC(C)(C)C)o1,15.4% (active)
19,CCOC(=O)COc1ccc([N+](=O)[O-])cc1,-1.98% (inactive)
20,O=C(/C=C/c1ccccc1Cl)Nc1ccc(S(=O)(=O)Nc2ncccn2)cc1,-1.98% (inactive)
21,Cc1ccc(NC(=S)NCc2ccccc2Cl)c(C)c1,4.9% (inactive)
22,Cc1cc(C)c2c(n1)sc1c(=O)n(-c3ccccc3)c(=O)[nH]c12,17.8% (active)
23,Cn1c(NC(=O)c2ccc3c(c2)OCO3)cc(=O)n(C)c1=O,-1.07% (inactive)
24,COc1cc2[nH]c(=S)n(Cc3ccc(C)o3)c(=O)c2cc1OC,3.12% (inactive)

row,Structure (SMILES),reporter increase
1,Cc1ccc(-c2nc(SCC(=O)Nc3ccccc3OC(F)F)c3c(C)c(C(=O)O)sc3n2)cc1,-1.68% (inactive)
2,O=[N+]([O-])c1cccc2ncccc12,-1.36% (inactive)
3,O=S(=O)(c1ccccc1)N1CN(Cc2ccc(F)cc2)c2nc3ccccc3nc21,2.39% (inactive)
4,CC(C)CNC(=O)C(=O)NCc1ccccc1,-2.69% (inactive)
5,COc1ccc(CN(Cc2ccc(OC)cc2)C(=O)c2cccs2)cc1,1.79% (inactive)
6,Cc1ccc(COc2ccc(/C=N/NC(=O)CN3CCCCC3)cc2)cc1,22.3% (active)
7,Cc1cc(C)c2c(n1)nn1c(N3CCOCC3)cc(C)nc21,-0.28% (inactive)
8,COc1cc(/C=N\Nc2nc(-c3cccs3)c(NC(C)=O)s2)ccc1O,-1.53% (inactive)
9,NC(=O)NC(=O)CSc1nc2cc([N+](=O)[O-])ccc2n1-c1cccc(C(F)(F)F)c1,0.4% (inactive)
10,COc1ccc(Cl)cc1NC(=O)CCN1CCOCC1,-3.24% (inactive)
11,O=C(O)Cc1csc(-c2cccc(Oc3ccccc3)c2)n1,3.33% (inactive) and -2.75% (inactive)
12,CCOC(=O)c1ccc(NC(=O)Cn2cnc3cc(C)c(C)cc32)cc1,-1.24% (inactive)
13,COc1cc(C(F)(F)F)c(C(=O)N(C)c2ccc(Cl)cc2)cn1,-1.97% (inactive)
14,COc1ccccc1N1CCN(C(=O)CSc2ncnc3c2cnn3-c2ccc(C)c(C)c2)CC1,3.89% (inactive)
15,CC(C)CN(CC(C)C)CC(O)CN(c1ccccc1)S(=O)(=O)c1ccccc1[N+](=O)[O-] (stereo unspecified),-0.95% (inactive)
16,Cc1ccc(NC(=S)NC(=O)c2ccc(-c3ccccc3)cc2)c(C)c1,1.11% (inactive)
17,O=C(CSc1nnc(SCc2ccc(F)cc2)s1)Nc1ccc(C(=O)O)cc1,-1.55% (inactive)
18,O=C(NCc1ccccn1)Nc1ccc(F)cc1,3.54% (inactive)
19,O=C(N/N=C/c1ccc([N+](=O)[O-])cc1)C(=O)N1CCCC1,9.76% (active)
20,Cc1cccc(C(=O)NC(=S)N2CCN(c3ccc([N+](=O)[O-])cc3)CC2)c1,-1.67% (inactive)
21,CCCc1c(C(=O)O)cnn1-c1ccc(Cl)cc1,1.14% (inactive)
22,Cc1ccc(NC(=S)N/N=C2/CCCc3c(C)cc(C)cc32)cc1,-2.2% (inactive)
23,CSc1nc2ccc(NC(=O)c3c(F)cccc3F)cc2s1,4.29% (inactive)
24,Cc1onc(NC(=O)c2ccc([N+](=O)[O-])o2)c1Br,0.61% (inactive)
